Experimental data published in PubChem BioAssay (EPA / NIEHS).
Results filed as inconclusive are left out. Calls of active or inactive are those of the source. How the source made its calls, unless noted: active means hit-call score of the fitted dose curve at least 0.9, where 1 is the maximum; inactive means score below 0.9.

Tests used:
[1] = CCTE_Mundy_HCI_Cortical_NOG_NeuriteLength: CCTE's Neurite Outgrowth Assay in rat cortical cells for Neurite Length, Mundy Lab (AID 2284213)
Outline: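 Neurite length was read by high-content imaging of βIII-tubulin-labelled neurites in rat primary cortical cultures. Activity was fitted relative to DMSO.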

[2] = CCTE_Mundy_HCI_Cortical_Synap_Neur_Matur_NeuriteLength: CCTE's Synaptogenesis and Neurite Maturation Assay in rat cortical cells for Neurite Length, Mundy Lab (AID 2284214)
Outline: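 Rat primary cortical cultures, AraC added DIV 5, dosed DIV 7 through DIV 12 […]. Fixed, MAP2/synaptophysin immunostained with Hoechst; neurite length by high-content imaging, fitted in positive direction versus DMSO.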

[3] = CCTE_Mundy_HCI_Cortical_Synap_Neur_Matur_NeuriteSpotCountPerNeuron: CCTE's Synaptogenesis and Neurite Maturation Assay in rat cortical cells for Neurite Spot Count per Neuron Count, Mundy Lab (AID 2284215)
Outline: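 Read-out: neurite-associated synaptophysin puncta per neuron, imaged by high-content analysis after MAP2, synaptophysin and Hoechst staining. Rat primary cortical cultures, dosed DIV 7 through DIV 12; DMSO served as baseline.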

[4] = CCTE_Mundy_HCI_Cortical_Synap_Neur_Matur_SynapseCount: CCTE's Synaptogenesis and Neurite Maturation Assay in rat cortical cells for Synapse Count, Mundy Lab (AID 2284218)
Outline: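 Rat primary cortical cultures, AraC at DIV 5, chemical dosing DIV 7 to DIV 12 (288.33 h). Fixed cells stained for MAP2, synaptophysin and Hoechst; synapses per neuron counted by high-content imaging, loss of signal versus DMSO.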

[5] = CCTE_Mundy_HCI_hN2_NOG_NeuriteCount: CCTE's Neurite Outgrowth Assay in human hN2 cells for Neurite Count, Mundy Lab (AID 2284219; active means hit-call score of the fitted dose curve at least 0.9, where 1 is the maximum)
Outline: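 In this morphology assay, hNP1-derived neurons received test chemical 2 h post-plating and were fixed two days later in warm paraformaldehyde/sucrose containing Hoechst 33342. Neurites, labelled by rabbit anti-βIII-tubulin (1:800) and Alexa Fluor-488 (1:500), were counted automatically.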

[6] = CCTE_Mundy_HCI_hN2_NOG_NeuronCount: CCTE's Neurite Outgrowth Assay in human hN2 cells for Neuron Count, Mundy Lab (AID 2284221; active means hit-call score of the fitted dose curve at least 0.9, where 1 is the maximum)
Outline: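 Read-out is the number of betaIII-tubulin-positive neurons imaged by automated high-content analysis, with DMSO as negative control.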

[7] = CCTE_Mundy_HCI_Cortical_Synap_Neur_Matur_NeuriteCount: CCTE's Synaptogenesis and Neurite Maturation Assay in rat cortical cells for Neurite Count, Mundy Lab (AID 2284222);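 further: exposure from day 7 to day 12 in vitro with readout at day 12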
Outline: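 Rat primary cortical cells; AraC added at DIV 5, chemicals dosed with media change at DIV 7 through DIV 12. MAP2/synaptophysin/Hoechst immunostaining, high-content imaging of neurite number; fitted relative to DMSO.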

[8] = CCTE_Mundy_HCI_Cortical_Synap_Neur_Matur_CellBodySpotCount: CCTE's Synaptogenesis and Neurite Maturation Assay in rat cortical cells for Cell Body Spot Count, Mundy Lab (AID 2284223)
Outline: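 Read-out: cell body-associated synaptophysin puncta per neuron, imaged after MAP2, synaptophysin and Hoechst staining. Rat cortical cells, AraC DIV 5, chemical dosing DIV 7, fixation DIV 12. Activity fitted in positive direction relative to DMSO baseline.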

[9] = CCTE_Mundy_HCI_Cortical_NOG_BPCount: CCTE's Neurite Outgrowth Assay in rat cortical cells for Branch Point Count, Mundy Lab (AID 2284237)
Outline: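 Measured 50.33 h after dosing, this morphology endpoint uses rat primary cortical cultures labelled for betaIII-tubulin. Branch points are quantified by high-content imaging, with DMSO as negative control and baseline.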

[10] = CCTE_Mundy_HCI_hNP1_Casp3_7: CCTE's Caspase-Glo 3/7 Assay in human neuroprogenitor cells for Apoptosis, Mundy Lab (AID 2284240)
Outline: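 Neuroepithelial-lineage stem cells from WA09 embryonic cells were treated with chemicals after 40–44 h of culture. Twenty-four hours later, caspase-3/7 activation was detected luminescently after a 30 min room-temperature reagent step, with DMSO as baseline.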

[11] = CCTE_Mundy_HCI_hNP1_CellTiter: CCTE's Cell Titer-Glo 2 Assay in human neuroprogenitor cells for Viability, Mundy Lab (AID 2284241; active means hit-call score of the fitted dose curve at least 0.9, where 1 is the maximum)
Outline: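 Measures ATP content in human neural progenitors derived from WA09 embryonic cells. Read-out at 26.5 hours after dosing, with DMSO serving as the negative control and baseline.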

[12] = CCTE_Mundy_HCI_Cortical_Synap_Neur_Matur_NeuronCount: CCTE's Synaptogenesis and Neurite Maturation Assay in rat cortical cells for Neuron Count, Mundy Lab (AID 2284242; active means hit-call score of the fitted dose curve at least 0.9, where 1 is the maximum)
Outline: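 Rat primary cortical cells, AraC added at DIV 5, dosed with media change from DIV 7 to DIV 12. Fixed, Hoechst-stained and immunolabelled for MAP2 and synaptophysin; neuron number counted by high-content imaging, loss fitted versus DMSO.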

[13] = IUF_NPC2c_oligodendrocyte_migration_120hr: Leibniz Research Institute for Environmental Medicine (IUF) 120-hour Neural Progenitor Cell Migration Assay for Oligodendrocyte Migration (NPC2c) (AID 2284297);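 further: O4-positive oligodendrocyte migration distance divided by radial glia migration distance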
Outline: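 hNPC spheres (GW 16-19 cortex), PDL/laminin, DMEM/F12 3:1 + 1% N2, 37C. Dosing day 0–5, half feed day 3, DMSO ≤0.1%. Fixed 120 h; O4 ICC + Hoechst, HCI. Readout: mean oligodendrocyte distance from sphere edge / radial glia distance.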

[14] = IUF_NPC2a_radial_glia_migration_120hr: Leibniz Research Institute for Environmental Medicine (IUF) 120-hour Neural Progenitor Cell Migration Assay for Radial Glia Migration (NPC2a) (AID 2284298)
Outline: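 Hoechst-stained nuclei imaged at 120 h; algorithm maps sphere core by densest nuclei, sets migration edge at density threshold, gives radial glia migration distance (um) per well vs DMSO. hNPC spheres (0.3 mm), PDL/laminin, DMEM/F12 3:1 + 1% N2.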

[15] = IUF_NPC2a_radial_glia_migration_72hr: Leibniz Research Institute for Environmental Medicine (IUF) 72-hour Neural Progenitor Cell Migration Assay for Radial Glia Migration (NPC2a) (AID 2284299)
Outline: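 Human fetal neural progenitor spheres (0.3 mm) plated on poly-D-lysine/laminin in N2 differentiation medium and exposed from day 0 at 7 concentrations; radial glia migration distance from sphere edge measured at 72 h on brightfield images, mean of four directions, vs DMSO.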

[16] = IUF_NPC2b_neuronal_migration_120hr: Leibniz Research Institute for Environmental Medicine (IUF) 120-hour Neural Progenitor Cell Migration Assay for Neuron Migration (NPC2b) (AID 2284300)
Outline: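 hNPC spheres, PDL/laminin, DMEM:F12 3:1 + 1% N2, 37C/5% CO2; 7 concentrations + solvent control (DMSO ≤0.1%), 5 d exposure, half-feed day 3. Fix 120 h, TUBB3 ICC, HCI: mean neuron migration distance ÷ glia distance.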

[17] = IUF_NPC3_neuronal_differentiation_120hr: Leibniz Research Institute for Environmental Medicine (IUF) 120-hour Neuronal Differentiation Assay (NPC3) (AID 2284301)
Outline: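 Primary human fetal neural progenitor spheres (GW 16-19, 0.3 mm) plated on poly-D-lysine/laminin in N2 medium, exposed from day 0 for 120 h with half-medium refresh at day 3. TUBB3+ cells as percent of Hoechst nuclei in migration area; DMSO baseline.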

[18] = IUF_NPC4_neurite_length_120hr: Leibniz Research Institute for Environmental Medicine (IUF) 120-hour Neuronal Morphology Assay for Neurite Length (NPC4) (AID 2284302)
Outline: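 Human fetal cortex (GW 16-19) neural progenitor spheres, 0.3 mm, were plated on poly-D-lysine/laminin in N2 differentiation medium and exposed from day 0 for 120 h, half-feeding at day 3. Mean TUBB3+ neurite length (µm) came from skeletonized images, relative to DMSO.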

[19] = IUF_NPC4_neurite_area_120hr: Leibniz Research Institute for Environmental Medicine (IUF) 120-hour Neuronal Morphology Assay for Neurite Area (NPC4) (AID 2284305; active means hit-call score of the fitted dose curve at least 0.9, where 1 is the maximum)
Outline: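 Human fetal cortex-derived neural progenitor spheres (0.3 mm, GW 16-19) plated on poly-D-lysine/laminin in N2 differentiation medium and exposed from day 0 for 120 h across 7 concentrations plus solvent control. Neurite area is mean pixel area per TUBB3-positive neuron via skeletonization, analysed relative to DMSO.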

[20] = IUF_NPC2-5_cytotoxicity_72hr: Cytotoxicity Assessment at 72 hours in the Leibniz Research Institute for Environmental Medicine (IUF) Neural Progenitor Cell Migration and Differentiation Assay for Cytotoxicity (NPC2-5) (AID 2284306; active means hit-call score of the fitted dose curve at least 0.9, where 1 is the maximum;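 further: LDH release into supernatant measured by resorufin fluorescence marking membrane damage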)
Outline: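 Human fetal (GW 16-19) neural progenitor spheres, 0.3 mm, plated on poly-D-lysine/laminin in N2 differentiation medium and exposed from day 0 to 7 concentrations plus solvent control (DMSO ≤0.1%). LDH-dependent resazurin-to-resorufin fluorescence in supernatant at 72 h.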

[21] = IUF_NPC2-5_cytotoxicity_120hr: Cytotoxicity Assessment at 120 hours in the Leibniz Research Institute for Environmental Medicine (IUF) Neural Progenitor Cell Migration and Differentiation Assay (NPC2-5) (AID 2284307; active means hit-call score of the fitted dose curve at least 0.9, where 1 is the maximum)
Outline: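 hNPC spheres on PDL/laminin, N2 medium, 37C; 7 concs + solvent control, DMSO ≤0.1%; 5-day exposure, half medium changed day 3. LDH in supernatant at 120 h, resazurin→resorufin fluorescence, gain-of-signal.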

[22] = IUF_NPC2-5_cell_number_120hr: Cell Number Assessment at 120 hours in the Leibniz Research Institute for Environmental Medicine (IUF) Neural Progenitor Cell Migration and Differentiation Assay (NPC2-5) (AID 2284308);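 further: count of Hoechst-stained nuclei in migration zone around plated human neural progenitor spheres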
Outline: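 Hoechst-stained nuclei within the migration area were counted by automated high content imaging after 120 h. Single hNPC spheres differentiated on poly-D-lysine/laminin in DMEM/F12 (3:1) with 1% N2, compound present throughout, DMSO ≤0.1%.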

Measured: outcome

F
inactive: all assays above
